An excerpt weighted towards active compounds, which were near 2.4% of everything screened.
D2 ag-1 = Beta-Arrestin HTS for Positive Allosteric Modulators of the Human D2 Dopamine Receptor: Agonists; D(2) dopamine receptor (Homo sapiens), P14416; DiscoveRx PathHunter D2 beta-arrestin, luminescence, 90 min; 100% = 57 uM dopamine signal; activation, % (no concentration beside the values); actives 0.084% (n = 360,000); AID 624465, 2012; in the data active = activation above about 40%; inconclusive = between about 15% and that limit
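Agonist mode: compounds alone added to overnight-plated D2 PathHunter cells for 90 min at 37 C, with 57 uM final dopamine (EC100) defining full response. Beta-arrestin recruitment detected by chemiluminescent reagent, read after 1 h at ambient temperature.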
D2 ag-2 = HTS Assay for Allosteric Agonists of the Human D2 Dopamine Receptor: Primary Screen for Agonists. D(2) dopamine receptor (Homo sapiens), P14416. HEK293 T-REx D2 cells, calcium flux agonist mode. activation, % at 2 µM. actives 0.53% (n = 340,000). AID 485358, 2010;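 active = activation over 3 SD above normal in the single-dose calcium agonist read, cut at about 30% in these data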; also: 0% is about no effect
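Agonism scored from kinetic calcium signal (1 read/sec, 180 s) following compound pin transfer, after a 10 s baseline. Cells: HEK293 Trex line expressing inducible D2 receptor coupled to calcium, dye-loaded after overnight culture at 30 C.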
D2 antagonist = HTS Assay for Allosteric Antagonists of the Human D2 Dopamine Receptor: Primary Screen for Antagonists; actives 2% (n = 340,000); HEK293 TREx D2 cells, calcium flux, dopamine EC80; AID 485344, 2010; inhibition, % at 10 µM; D(2) dopamine receptor (Homo sapiens), P14416; in the data active = inhibition above about 30%; inactive = below that, where a call was filed; also: 0% is about no effect
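Antagonism is scored as inhibition of an EC80 dopamine-evoked calcium signal in a force-coupled, tetracycline-inducible HEK293 T-REx D2 line, with compound present 180 s before agonist.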
D2 PAM-1 = Beta-Arrestin HTS for Positive Allosteric Modulators of the Human D2 Dopamine Receptor: Potentiators. D(2) dopamine receptor (Homo sapiens), P14416. DiscoveRx D2 beta-arrestin cells, luminescence, 90 min; 100% = 57 uM dopamine signal. potentiation, % (test concentration not listed). actives 0.23% (n = 360,000); in the data active = potentiation above about 50%; inconclusive = mostly about 30% to 49%
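D2 cells co-treated with compound plus 50 nM dopamine (EC20) for 90 min at 37 deg C to detect potentiation. Beta-arrestin recruitment was read as enzyme-fragment luminescence after 1 h at ambient temperature. Full response was set by 57 uM dopamine.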
D2 PAM-2 = HTS Assay for Positive Allosteric Modulators of the Human D2 Dopamine Receptor: Primary Screen for Potentiators; actives 0.34% (n = 340,000); potentiation, % at 10 µM; D(2) dopamine receptor (Homo sapiens), P14416; AID 485347, 2010; HEK293 T-REx D2, calcium flux, EC20 dopamine potentiation;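 active = potentiation over 3 SD above the plate norm, cut at about 30% in these data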; also: 0% is about no effect
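Tetracycline-induced Hek293 Trex D2 cells, force-coupled to calcium, loaded with no-wash calcium dye. Compound added with 180 s kinetic read for agonism, then EC20 dopamine and a further 180 s read for potentiation.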
D3 ag = qHTS of D3 Dopamine Receptor Agonist: D3 Dopamine Receptor B-arrestin Agonist Confirmatory Assay; shares compounds with D2 ag-2; DiscoveRx D3 beta-arrestin cells, luminescence, 90 min; Potency, µM (highest dose often 76.9 µM), for the others: at the highest dose activation, most hits filed as activators; actives 4% (n = 2,300); AID 720506, 2013;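 also: potency is read from the fitted curve at half-maximal effect; 100% = dopamine control response; nearly all actives have a fitted effect of over 70% in size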
Target sequence (P35462 whole entry, looked up): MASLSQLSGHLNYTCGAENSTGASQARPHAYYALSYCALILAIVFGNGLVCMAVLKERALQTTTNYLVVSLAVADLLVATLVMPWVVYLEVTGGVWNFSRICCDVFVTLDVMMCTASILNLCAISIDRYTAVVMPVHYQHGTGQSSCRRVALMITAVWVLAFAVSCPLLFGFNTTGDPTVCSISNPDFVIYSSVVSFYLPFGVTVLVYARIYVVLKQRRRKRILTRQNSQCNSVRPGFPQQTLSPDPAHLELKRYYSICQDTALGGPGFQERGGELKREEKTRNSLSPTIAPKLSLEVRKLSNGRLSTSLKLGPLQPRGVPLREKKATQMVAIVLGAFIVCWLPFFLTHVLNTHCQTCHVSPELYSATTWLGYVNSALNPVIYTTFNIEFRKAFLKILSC
D2 ag-3 = qHTS of D3 Dopamine Receptor Agonist: D2 Dopamine Receptor B-arrestin Agonist Counterscreen | shares compounds with D2 ag-2 | DiscoveRx PathHunter D2 beta-arrestin, luminescence, 90 min; response scale: percent relative to full dopamine signal | Potency, µM (titrated, usually from 76.9 µM), for inactives: top-dose activation, most hits filed as activators | actives 5.9% (n = 2,300); also: potency is read from the fitted curve at half-maximal effect; % of control where 0% means no effect; nearly all actives have a fitted effect of over 70% in size
Starred values were filed as active, the others as inactive; ? = inconclusive; nt = no result given. Unless noted, calls follow the shape of the dose curve; as a rule, active = well fitted activation curve with a large enough effect; inconclusive = small, poorly fitted or top-dose-only effect; inactive = flat fitted curve, though single readings scatter.

SMILES	D2 ag-1	D2 ag-2	D2 antagonist	D2 PAM-1	D2 PAM-2	D3 ag	D2 ag-3
CC(C)(C)OC(=O)N[C@H](C(=O)OC(C)(C)C)c1ccc2ccccc2c1	-5.0	-1.1	-5.9	-0.6	14.6	2.1%	-3.5%
O=C(COc1ccc2oc(-c3ccccc3)cc(=O)c2c1)Nc1ccccc1	0.5	21.3	-12.7	-3.8	-16.4	12.6%	1.2%
CCN(C(=O)Cn1c(=O)oc2cc(S(=O)(=O)N3CCCCC3)ccc21)c1ccccc1	nt	0.0	nt	nt	nt	nt	nt
CC(=O)Nc1cccc(C(=O)OCc2csc(CC(=O)Nc3ccccc3C)n2)c1	-1.0	0.1	3.1	0.1	-2.8	1.5%	1.7%
O=C(NCCCN1CCCC1=O)c1ccc(NS(=O)(=O)c2ccc(F)cc2)cc1	3.9	2.3	-4.0	-3.7	4.2	-8.7%	-1.7%
Cc1nn(-c2ccc(C(=O)N3CCN(S(=O)(=O)c4ccccc4C(F)(F)F)CC3)cc2)c(C)c1Cl	?	74.3*	56.3*	3.5	-34.9	0.794µM*	31.6µM*
COCCN(Cc1ccco1)C(=O)C1CCCN(c2ncnc3c2nc2n3CCCCC2)C1 (stereo not given)	0.9	-2.6	7.3	1.6	-19.0	3.6%	-5.0%
O=c1nc2ccccc2c2n1CC(CN1CCN(c3ccccc3F)CC1)N2 (stereo not given)	2.1	28.9	16.1	-20.6	-14.2	-3.1%	8.5%
COc1cccc(OCC(O)CN2CCN(c3ncccn3)CC2)c1 (stereo not given)	?	77.6*	69.1*	3.2	-17.1	14.6%	?
O=c1c2cnn(-c3ccccc3)c2ncn1CCc1ccccc1	-0.4	64.7*	5.5	9.1	-19.2	-2.8%	-1.5%
COc1ccc(C)cc1NC(=O)c1ccc(CN2CCN(c3ccccc3)CC2)cc1	?	79.5*	88.8*	20.6	-23.8	13.7%	?
CN1C/C(=C\c2ccc(N3CCOCC3)cc2)C(=O)/C(=C/c2ccc(N3CCOCC3)cc2)C1	-3.8	25.2	0.1	-12.4	5.8	-0.4%	-5.2%
Cc1nc2c(c(SCC(=O)Nc3ccccc3C(F)(F)F)n1)CCC2	nt	nt	nt	nt	0.3	nt	nt
COc1ccc2c(C)cc(=O)oc2c1OCC(O)CN1CCOCC1 (stereo not given)	-7.3	nt	nt	-12.3	nt	nt	nt
CC(C)NC(=O)CSc1ccccc1C(=O)N1CCN(S(=O)(=O)Cc2ccccc2)CC1	-0.5	0.1	-6.8	-6.0	3.6	nt	nt
CC(C)c1nn2c(=O)cc(COC(=O)c3ccc(NC(=O)C4CCCCC4)cc3)nc2s1	nt	1.5	nt	nt	4.0	nt	nt
Fc1ccccc1CNc1ncnc2sccc12	-0.9	0.7	-0.8	1.3	2.2	nt	nt
O=S(=O)(NCCCN1CCN(c2ccccc2F)CC1)c1cccc2cccnc12	-3.5	nt	nt	0.8	nt	16.6%	13.6%
COC(=O)c1[nH]c2ccc(Cl)cc2c1NC(=O)C1CC1	1.3	-0.3	-13.6	-3.6	-1.7	nt	nt
COc1ccc(CCNC(=O)CSc2cn(Cc3cccc(C)c3)c3ccccc23)cc1OC	-1.9	57.9*	-5.2	-3.7	-15.1	-8.1%	0.6%
Cc1cccc(NC(=O)c2ccc(N(Cc3ccccc3)S(C)(=O)=O)cc2)c1	nt	-1.9	nt	nt	nt	nt	nt
CCC[C@H]1NC(=O)[C@H](C)N(C)C(=O)C(C)(C)C(=O)C(C)NC(=O)[C@H](Cc2ccc(OC)cc2)N(C)C(=O)[C@H](C(C)C)N(C)C(=O)CNC(=O)[C@H](CC(C)C)N(C)C(=O)CNC(=O)[C@H]([C@@H](C)CC)OC(=O)[C@H]1C (stereo not given in full)	-3.2	nt	nt	nt	nt	nt	nt
CCc1ccccc1NC(=O)c1cc(-c2cccc(O)c2)on1	-2.3	nt	nt	3.3	nt	-8.4%	-0.8%
COc1cc2c(cc1OC)C(COc1ccc([N+](=O)[O-])cc1)N(C(C)=O)CC2 (stereo not given)	-1.9	-0.4	-10.9	-0.7	8.6	nt	nt

Assay outcomes: PubChem BioAssay, National Center for Advancing Translational Sciences (NCATS)
